# Activity calls are given as the source filed them. The call rests on the fitted dose curve; in most records, active means well fitted curve in the direction sought with a large enough effect in the repeat runs; inconclusive means weak or mixed curves; inactive means flat fitted curve, though single readings scatter.
# Assay: qHTS assay to test for compound auto fluorescence at 590 nm (red) in HepG2 cell free culture (AID 720684)
# Conditions: cell-free medium autofluorescence, red 540/590 nm; series mostly up to 91.3 µM
# From the text: U.S. Tox21 Program National Center for Advancing Translational Sciences [NCATS] NIH Chemical Genomics Center [NCGC] U.S. Environmental Protection Agency [EPA] National Institutes of Environmental Health Sciences [NIEHS] National Toxicology Program [NTP] U.S. Food and Drug Administration [FDA] Tox21 Assay Overview: Compound auto fluorescence often interferes with screening of the compound library against various biological targets and signaling pathways. Some of these compounds may have fluorophoric properties. Such properties may interfere with the assay outputs resulting in false positives and/or negatives. To decrease such complications and ensure the compound activities are relevant in terms of biological response, the Tox21 10K compound library was screened for auto fluorescence. From the fluorophores used as reporter signals in our screening assays, the auto fluorescence equivalencies of compounds against three fluorophores have been evaluated: Triamterene, Fluorescein and Rose Bengal sodium for blue, green and red fluorescence, respectively. The fluorescence intensities were measured using Excitation/Emission wavelengths at 405/460nm, 485/535nm and 540/590nm for blue, green and red labels, respectively. This assay includes the red fluorescence data.
# Tox21 Assay Protocol Summary: 5 uL of culture medium (MEM containing 10% FBS) per well was dispensed into black wall/clear bottom 1536-well plates using a Multidrop Combi Dispenser (ThermoFisher Scientific, Waltham, MA). After 23 nL compound or DMSO vehicle was transferred into assay plate by a pintool work station (Kalypsys, San Diego, CA), fluorescence intensities in the assay plates were measured by an Envision (PerkinElmer, Shelton, CT) plate reader using three labels for measuring blue, green and red fluorescence at […] 460, 535 and 590nm respectively.
# On the % scale 0 is the no-effect control and ±100 the full control effect.
SMILES,outcome,"fluorescence, % of Rose Bengal"
CCOC(=O)CCl,inactive,
O=[N+]([O-])c1cccc(CCl)c1,inactive,
CCN(CC)CCOC(=O)C(O)(c1ccccc1)c1ccccc1,inactive,
CC(C)(N)Cc1ccc(Cl)cc1,inactive,
O=C(Cl)c1ccccc1,inactive,
CC(C)(C)C(=O)Cl,inactive,
CC(C)N(Cc1ccccc1)C(=O)C(C)(C)C,inactive,
CCCC[N+](=O)[O-],inactive,
COc1ccc(CN2CCNCC2)c(OC)c1OC,,0.0451% [at 18.6 µM] (inactive)
CCSC(=O)Cl,inactive,
Cc1cc(OC(=O)N(C)C)nn1C(=O)N(C)C,inactive,
ClCOCCl,inactive,
CCOC(=O)C(Cl)Cc1cc(-n2nc(C)n(C(F)F)c2=O)c(F)cc1Cl (stereo not given),inactive,
CC[C@@H](CO)NC(=O)[C@@H]1C=C2c3cccc4[nH]cc(c34)C[C@H]2N(C)C1,inactive,
N#CC(Br)(Br)C(N)=O,inactive,
CCN(CC)C1CCCCC1,inactive,
CCN[C@@H](C)Cc1cccc(C(F)(F)F)c1,inactive,
Clc1nc(Cl)nc(Nc2ccccc2Cl)n1,inactive,
Cc1ccc(-c2nc3ccc(C)cn3c2CC(=O)N(C)C)cc1,inactive,
CS(=O)(=O)Cl,inactive,

SMILES,outcome,"fluorescence, % of Rose Bengal"
NCC1(CC(=O)O)CCCCC1,,0.0064% [at 18.6 µM] (inactive)
CCOC(=O)c1ncn2c1CN(C)C(=O)c1c(I)cccc1-2,inactive,
CNC(=O)NC(O)C(Cl)(Cl)Cl (stereo not given),inactive,
S=C=S,inactive,
CC1NCCOC1c1ccccc1 (stereo not given),inactive,
Cc1ccc2c(c1)C1CN(C)CCC1N2 (stereo not given),inactive,
Cc1ccc(Cl)c(O)c1,inactive,
O=C(O)C(F)(F)C(F)(F)C(F)(F)C(F)(F)C(F)(F)C(F)(F)F,inactive,
CNC(=O)Oc1cc(C)c(N(C)C)c(C)c1,inactive,
NNCc1ccccc1,inactive,
[O-][Br+2]([O-])O,inactive,
NC1(c2ccccc2)CCCCC1,inactive,
OP(O)c1ccccc1,inactive,
Clc1cc2c(cc1Cl)Oc1cc(Cl)c(Cl)cc1O2,,-0.248% [at 0.37 µM] (inactive)
C[C@H]1CCCC(=O)CCC/C=C/c2cc(O)cc(O)c2C(=O)O1,inactive,
CCCC(C)(COC(N)=O)COC(N)=O,inactive,
C[C@@H](N)[C@@H](O)c1ccccc1,,0.843% [at 18.6 µM] (inactive)
C#CC(C)(C)O,inactive,
CCc1cc(OC)c(C[C@H](C)N)cc1OC,inactive,
N=C(N)[Se],inactive,

# From PubChem BioAssay (Tox21)
